According to PubChem BioAssay:
For some of these results: Measured potencies and affinities stand elsewhere. Activity calls are given as the source filed them. Unless noted, how the calls were made is not given here.

Experiments:
[1] = antimalarial activity against Dd2 strain (AID 2302;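 active means growth inhibition above 50% at the single 2 µM test dose, taken to imply half-maximal potency below 2 µM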;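 further: 0% = DMSO untreated growth and 100% = chloroquine plus artemisinin killed control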); conditions: P. falciparum Dd2 in RBCs, LDH growth readout, 72 h; at 2 µM; stronger effect = higher value
[2] = human hepatoma cell viability loss – ATP luminescence, cytotoxicity control for P. falciparum antimalarial project, primary screen (AID 2303;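 active means inhibition above 50%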;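 further: 0% = DMSO wells and 100% = digitonin-killed cells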); conditions: HepG2 viability, 24-48 h, at 10 µM, stronger effect = higher value
[3] = molecular target: L-lactate dehydrogenase (Plasmodium falciparum (isolate CDC / Honduras)) (UniProt Q27743); test: PfLDH activity inhibition – cell lysate, 3D7 strain, counter-screen for P. falciparum growth inhibition project (AID 2304);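 further: 0% = vehicle and 100% = reference inhibitor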; conditions: P. falciparum 3D7 crude extract, LDH APAD/NBT absorbance; at 2 µM; stronger effect = higher value
[4] = inhibition of 3D7 malaria parasite growth – strain 3D7 (AID 2306);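 further: 0% = DMSO wells and 100% = chloroquine plus artemisinin control wells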; conditions: P. falciparum 3D7 erythrocytic growth, LDH absorbance, 72 h; at 2 µM; stronger effect = higher value
[5] = molecular target: Calcium-dependent protein kinase 1 (Plasmodium falciparum (isolate 3D7)) (UniProt P62344); test: PfCDPK1 kinase inhibitors, biochemical, TCAMS library (AID 1159585; cut-off not given, nearly all actives have IC50 up to about 0.98 µM;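 further: inhibitors leave more ATP so luminescence rises with inhibition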); conditions: recombinant PfCDPK1, Kinase-Glo ATP depletion luminescence
[6] = molecular target: Plasmodium falciparum protein kinase 6 (PK6, PF3D7_1337100) (UniProt Q8IDW1); test: PfPK6 kinase inhibitors, biochemical, TCAMS library (AID 1159586); conditions: recombinant PfPK6, Kinase-Glo ATP depletion luminescence
[7] = molecular target: Protein kinase 7 (PK7), Plasmodium falciparum 3D7 (PF3D7_0213400) (UniProt Q7YTF7); test: inhibition of Plasmodium PK7 catalytic activity – biochemical, TCAMS antimalarial set, Kinase-Glo luminescence (AID 1159587); conditions: recombinant PfPK7, Kinase-Glo ATP depletion luminescence
[8] = molecular target: Calcium-dependent protein kinase 4 (Plasmodium falciparum (isolate 3D7)) (UniProt Q8IBS5); test: PfCDPK4 kinase inhibitors, biochemical, TCAMS library (AID 1159588; cut-off not given, nearly all actives have IC50 up to about 0.91 µM); conditions: recombinant PfCDPK4, Kinase-Glo ATP depletion luminescence
Chain of Calcium-dependent protein kinase 4 (Plasmodium falciparum (isolate 3D7)) (Q8IBS5 whole entry, looked up): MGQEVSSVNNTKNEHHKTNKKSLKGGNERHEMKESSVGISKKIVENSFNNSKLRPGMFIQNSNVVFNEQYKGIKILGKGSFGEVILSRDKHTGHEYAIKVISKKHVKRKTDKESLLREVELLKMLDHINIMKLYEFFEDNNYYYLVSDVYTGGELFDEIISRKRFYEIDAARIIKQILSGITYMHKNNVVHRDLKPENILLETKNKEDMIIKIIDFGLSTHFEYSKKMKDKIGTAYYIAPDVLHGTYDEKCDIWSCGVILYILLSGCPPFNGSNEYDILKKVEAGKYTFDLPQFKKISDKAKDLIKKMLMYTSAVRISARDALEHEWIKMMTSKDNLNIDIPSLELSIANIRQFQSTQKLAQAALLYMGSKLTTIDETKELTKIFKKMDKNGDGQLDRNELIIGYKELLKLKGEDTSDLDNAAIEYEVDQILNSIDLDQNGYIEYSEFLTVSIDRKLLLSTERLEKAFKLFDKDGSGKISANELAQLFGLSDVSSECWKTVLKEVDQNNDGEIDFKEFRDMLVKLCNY

Chain of Calcium-dependent protein kinase 1 (Plasmodium falciparum (isolate 3D7)) (P62344 whole entry, looked up): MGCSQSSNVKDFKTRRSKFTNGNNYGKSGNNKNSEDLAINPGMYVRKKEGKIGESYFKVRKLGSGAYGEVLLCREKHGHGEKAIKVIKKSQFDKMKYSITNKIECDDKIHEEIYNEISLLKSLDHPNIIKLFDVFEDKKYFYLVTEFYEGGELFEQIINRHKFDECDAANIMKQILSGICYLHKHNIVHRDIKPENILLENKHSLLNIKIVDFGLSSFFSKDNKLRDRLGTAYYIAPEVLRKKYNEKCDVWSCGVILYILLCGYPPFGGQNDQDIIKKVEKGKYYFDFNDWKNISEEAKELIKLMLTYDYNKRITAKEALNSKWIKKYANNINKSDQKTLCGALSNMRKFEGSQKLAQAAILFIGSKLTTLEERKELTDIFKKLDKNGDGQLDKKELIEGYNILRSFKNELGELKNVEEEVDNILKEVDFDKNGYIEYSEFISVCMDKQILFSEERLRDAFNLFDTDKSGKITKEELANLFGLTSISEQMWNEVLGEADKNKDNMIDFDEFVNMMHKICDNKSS
Chain of Protein kinase 7 (PK7), Plasmodium falciparum 3D7 (PF3D7_0213400) (Q7YTF7 1-343): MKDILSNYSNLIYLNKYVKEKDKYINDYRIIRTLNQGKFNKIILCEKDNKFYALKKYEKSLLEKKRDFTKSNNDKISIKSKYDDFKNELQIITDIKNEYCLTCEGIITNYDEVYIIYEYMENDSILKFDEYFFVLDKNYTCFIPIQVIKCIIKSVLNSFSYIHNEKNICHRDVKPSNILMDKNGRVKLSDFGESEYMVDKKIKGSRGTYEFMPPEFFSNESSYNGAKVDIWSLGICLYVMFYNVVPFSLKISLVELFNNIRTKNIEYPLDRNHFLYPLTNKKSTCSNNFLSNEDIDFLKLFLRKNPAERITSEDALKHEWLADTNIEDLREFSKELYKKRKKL
Chain of Plasmodium falciparum protein kinase 6 (PK6, PF3D7_1337100) (Q8IDW1 1-305): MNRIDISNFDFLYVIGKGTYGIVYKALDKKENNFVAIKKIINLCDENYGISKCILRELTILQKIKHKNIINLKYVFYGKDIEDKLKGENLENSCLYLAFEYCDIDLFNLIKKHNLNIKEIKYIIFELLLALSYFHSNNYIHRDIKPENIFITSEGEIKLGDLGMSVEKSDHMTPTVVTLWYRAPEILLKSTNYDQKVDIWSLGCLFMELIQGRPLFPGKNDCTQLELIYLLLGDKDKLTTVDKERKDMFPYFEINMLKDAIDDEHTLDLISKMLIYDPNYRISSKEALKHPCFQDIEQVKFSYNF
Chain of L-lactate dehydrogenase (Plasmodium falciparum (isolate CDC / Honduras)) (Q27743 whole entry, looked up): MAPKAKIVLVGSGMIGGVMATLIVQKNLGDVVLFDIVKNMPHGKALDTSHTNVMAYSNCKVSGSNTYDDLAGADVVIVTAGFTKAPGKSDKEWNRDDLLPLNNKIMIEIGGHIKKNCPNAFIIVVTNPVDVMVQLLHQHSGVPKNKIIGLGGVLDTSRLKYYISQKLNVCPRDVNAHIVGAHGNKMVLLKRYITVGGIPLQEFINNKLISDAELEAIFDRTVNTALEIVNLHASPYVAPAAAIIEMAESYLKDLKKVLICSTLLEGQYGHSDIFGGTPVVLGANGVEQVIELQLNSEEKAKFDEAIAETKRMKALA

Cc1cc(C(=O)NC2CCN(CC3(c4ccccc4)CCCCC3)CC2)on1
active: growth inhibition [1] 95% | growth inhibition [4] 97%
inactive: inhibition [2] -3% | inhibition [3] -3% | outcome [5] | outcome [6] | outcome [7] | outcome [8]

Cc1cccc2[nH]c(-c3ccc(-c4ccc(CNCc5cccc(N)c5)cc4)cc3)nc12
active: growth inhibition [1] 84% | growth inhibition [4] 102%
inactive: inhibition [2] 12% | inhibition [3] -9% | outcome [5] | outcome [6] | outcome [7] | outcome [8]

CC1(C)CCC(C)(C)c2c1ccc(C1CCN(CCCCNC(=O)c3ccc(-c4ccc(C#N)cc4)cc3)CC1)c2O
inactive: inhibition [3] 7% | outcome [5] | outcome [6] | outcome [7] | outcome [8]
active: growth inhibition [1] 85% | inhibition [2] 81% | growth inhibition [4] 100%

CN(C)CC(=O)Nc1ccc(-c2ccc3ccnc(N)c3c2)cc1
inactive: inhibition [3] 2% | outcome [5] | outcome [6] | outcome [7] | outcome [8]
active: growth inhibition [1] 99% | inhibition [2] 69% | growth inhibition [4] 101%

O=[N+]([O-])c1ccc(-c2ccc(C=NNc3nc(Nc4ccccc4)nc(Nc4ccccc4)n3)o2)cc1
active: growth inhibition [4] 91%
inactive: growth inhibition [1] 12% | inhibition [2] -4% | inhibition [3] 1% | outcome [5] | outcome [6] | outcome [7] | outcome [8]

Fc1cccc(COc2ccc(Nc3ncnc4sc(C#CCNC5CCCC5)cc34)cc2Cl)c1
inactive: inhibition [2] 3% | inhibition [3] 3% | outcome [5] | outcome [6] | outcome [7] | outcome [8]
active: growth inhibition [1] 78% | growth inhibition [4] 100%

O=C(Nc1ccnc(-c2cccnc2)n1)c1cc(C(F)(F)F)cc(C(F)(F)F)c1
inactive: growth inhibition [1] 12% | inhibition [2] 22% | inhibition [3] -4% | outcome [5] | outcome [6] | outcome [7] | outcome [8]
active: growth inhibition [4] 95%

Cc1cccc2[nH]c(-c3ccc(-c4ccc(CNCC5CCCO5)cc4)s3)nc12 (stereo not drawn)
inactive: inhibition [2] 11% | inhibition [3] -5% | outcome [5] | outcome [6] | outcome [7] | outcome [8]
active: growth inhibition [1] 96% | growth inhibition [4] 100%

c1ccc(Oc2ccc(Nc3nncc4ccccc34)cc2)cc1
active: growth inhibition [1] 82% | growth inhibition [4] 86%
inactive: inhibition [2] 20% | inhibition [3] 1% | outcome [5] | outcome [6] | outcome [7] | outcome [8]

CCc1cn2c3c(cc(C(=O)N[C@@H](Cc4cccc(F)c4)[C@H](O)CNC4CCCCC4)cc13)N(C)S(=O)(=O)CC2
active: growth inhibition [1] 99% | growth inhibition [4] 99%
inactive: inhibition [2] 5% | inhibition [3] 0% | outcome [5] | outcome [6] | outcome [7] | outcome [8]

Oc1ccc(CCNc2nc(NCc3ccccc3-c3cccc(Cl)c3)nc(N3CCNCC3)n2)cc1
active: growth inhibition [4] 84%
inactive: growth inhibition [1] 11% | inhibition [2] 15% | inhibition [3] -3% | outcome [5] | outcome [6] | outcome [7] | outcome [8]

COc1ccc2nc3cc(Cl)ccc3c(NCCN3CCN(C)CC3)c2c1
active: growth inhibition [1] 99% | growth inhibition [4] 100%
inactive: inhibition [2] 29% | inhibition [3] 2% | outcome [5] | outcome [6] | outcome [7] | outcome [8]

COc1cc2c(cc1NC(=O)CN1CCN(C(=O)c3ccco3)CC1)oc1ccccc12
inactive: inhibition [2] 13% | inhibition [3] -2% | outcome [5] | outcome [6] | outcome [7] | outcome [8]
active: growth inhibition [1] 96% | growth inhibition [4] 96%

O=C(Nc1ccc(OC2CCN(Cc3ccco3)CC2)c(Cl)c1)c1ccc2ncccc2c1
active: growth inhibition [4] 97%
inactive: growth inhibition [1] 40% | inhibition [2] -5% | inhibition [3] -4% | outcome [5] | outcome [6] | outcome [7] | outcome [8]

O=C(Nc1cccc(C(F)(F)F)c1)c1cccc(S(=O)(=O)NCC2CCCN(CC3CCCCC3)C2)c1 (stereo not drawn)
active: growth inhibition [4] 99%
inactive: growth inhibition [1] 11% | inhibition [2] 17% | inhibition [3] -1% | outcome [5] | outcome [6] | outcome [7] | outcome [8]

Cc1ccc(CN=C(N)NC(=O)c2nc(Cl)c(NCc3ccc(Cl)cc3)nc2N)c(C)c1
inactive: inhibition [2] 28% | inhibition [3] -5% | outcome [5] | outcome [6] | outcome [7] | outcome [8]
active: growth inhibition [1] 100% | growth inhibition [4] 101%

COc1ccc(-c2ccc(NC(=O)c3ccc(Cl)cc3)cc2)cc1CN1CCN(C)CC1
active: growth inhibition [4] 86%
inactive: growth inhibition [1] 23% | inhibition [2] 36% | inhibition [3] 7% | outcome [5] | outcome [6] | outcome [7] | outcome [8]

NC1=NC2(CCCCC2)N(OCCCCCCN2C(=O)c3ccccc3C2=O)C(N)=N1
active: growth inhibition [4] 98%
inactive: growth inhibition [1] 16% | inhibition [2] 20% | inhibition [3] 1% | outcome [5] | outcome [6] | outcome [7] | outcome [8]

O=C(Nc1ccc(Cl)cc1)Nc1nc2ccc([N+](=O)[O-])cc2[nH]1
active: growth inhibition [4] 101%
inactive: growth inhibition [1] 6% | inhibition [2] -2% | inhibition [3] 3% | outcome [5] | outcome [6] | outcome [7] | outcome [8]

Cc1cc(F)ccc1C1CCN(CCCCNC(=O)c2ccc(NC(=O)c3ccc(Cl)cc3)cc2)CC1
inactive: inhibition [2] 19% | inhibition [3] 0% | outcome [5] | outcome [6] | outcome [7] | outcome [8]
active: growth inhibition [1] 79% | growth inhibition [4] 101%

CCN1CCN(Cc2ccc3nc(-c4cc(C)n(Cc5cc(Cl)ccc5OCc5ccccc5)n4)[nH]c3c2)CC1
inactive: inhibition [2] 11% | inhibition [3] 2% | outcome [5] | outcome [6] | outcome [7] | outcome [8]
active: growth inhibition [1] 97% | growth inhibition [4] 102%

Cc1cc(C)c(C(=O)Nc2n[nH]c3nnc(-c4cccc(F)c4F)cc23)c(C)c1
active: growth inhibition [4] 90%
inactive: growth inhibition [1] -4% | inhibition [2] -2% | inhibition [3] -4% | outcome [5] | outcome [6] | outcome [7] | outcome [8]

COc1ccc2nccc([C@@H](O)CN3CC[C@H](NCc4nc5c(cc4Cl)OCC(=O)N5)[C@H](F)C3)c2c1
inactive: growth inhibition [1] 29% | inhibition [2] 4% | inhibition [3] 4% | outcome [5] | outcome [6] | outcome [7] | outcome [8]
active: growth inhibition [4] 84%

CCOc1cc(C(=O)NCCCN2CCCCC2C)ccc1-c1nc2ccc(Cl)cc2[nH]1 (stereo not drawn)
inactive: growth inhibition [1] 0% | inhibition [2] 2% | inhibition [3] -2% | outcome [5] | outcome [6] | outcome [7] | outcome [8]
active: growth inhibition [4] 89%

CSC1=NC(=Nc2c(C)cccc2C)C2(CCCCC2)N1c1ccccc1Cl
inactive: inhibition [2] 22% | inhibition [3] -6% | outcome [5] | outcome [6] | outcome [7] | outcome [8]
active: growth inhibition [1] 57% | growth inhibition [4] 95%

COc1ccc(CCON2C(N)=NC(N)=NC2(C)C)cc1OC
active: growth inhibition [1] 93% | inhibition [2] 64% | growth inhibition [4] 96%
inactive: inhibition [3] 2% | outcome [5] | outcome [6] | outcome [7] | outcome [8]

CCCCCCN1CCC(NCc2ccc(Cl)cc2)CC1
active: growth inhibition [4] 98%
inactive: growth inhibition [1] 9% | inhibition [2] 19% | inhibition [3] -7% | outcome [5] | outcome [6] | outcome [7] | outcome [8]

COc1cc(CCCOc2c(N)nc(N)nc2N)cc(OC)c1OC
inactive: growth inhibition [1] 0% | inhibition [2] 8% | inhibition [3] 2% | outcome [5] | outcome [6] | outcome [7] | outcome [8]
active: growth inhibition [4] 88%

CCCCN(CCCC)C(=N)c1cccc2c1CCCC2
inactive: growth inhibition [1] 9% | inhibition [2] 11% | inhibition [3] -2% | outcome [5] | outcome [6] | outcome [7] | outcome [8]
active: growth inhibition [4] 95%

O=C(NC1CCN(c2ccnc3cc(Cl)ccc23)C1)c1ccc(F)cc1F (stereo not drawn)
active: growth inhibition [1] 100% | growth inhibition [4] 100%
inactive: inhibition [2] 31% | inhibition [3] 2% | outcome [5] | outcome [6] | outcome [7] | outcome [8]

O=S(=O)(Nc1ccc(CCN2CCC(N3CCCCC3)CC2)cc1)c1cccc(C(F)(F)F)c1
active: growth inhibition [4] 101%
inactive: growth inhibition [1] 15% | inhibition [2] 20% | inhibition [3] -3% | outcome [5] | outcome [6] | outcome [7] | outcome [8]

COc1ccc2nccc([C@@H](O)CN3CCC(CO)(NCc4cc5ccccc5o4)CC3)c2c1
inactive: growth inhibition [1] 7% | inhibition [2] 12% | inhibition [3] -1% | outcome [5] | outcome [6] | outcome [7] | outcome [8]
active: growth inhibition [4] 85%

COc1ccc(-c2ccc(NC(=O)c3ccc(C#N)cc3)cc2)cc1CNC(C)C
inactive: growth inhibition [1] 38% | inhibition [2] 19% | inhibition [3] -3% | outcome [5] | outcome [6] | outcome [7] | outcome [8]
active: growth inhibition [4] 100%

Cc1[nH]c(C)c(-c2ccc(OCCCCSc3ccncc3)cc2)c(=O)c1Br
inactive: inhibition [2] -3% | inhibition [3] -2% | outcome [5] | outcome [6] | outcome [7] | outcome [8]
active: growth inhibition [1] 97% | growth inhibition [4] 97%

COc1ccc2nccc(NN=Cc3cccc(Cl)c3)c2c1
inactive: inhibition [2] 1% | inhibition [3] 3% | outcome [5] | outcome [6] | outcome [7] | outcome [8]
active: growth inhibition [1] 99% | growth inhibition [4] 100%

CN1CCC(C(=O)Nc2ccc(-c3ccc(-c4nc5ccccc5[nH]4)cc3)cc2)CC1
inactive: inhibition [2] 28% | inhibition [3] 5% | outcome [5] | outcome [6] | outcome [7] | outcome [8]
active: growth inhibition [1] 94% | growth inhibition [4] 101%

C=CCc1cc(Cc2cnc(N)nc2N)cc(CCC)c1OC
inactive: growth inhibition [1] 1% | inhibition [2] 3% | inhibition [3] 0% | outcome [5] | outcome [6] | outcome [7] | outcome [8]
active: growth inhibition [4] 83%

COc1cc2nc(-c3ccccc3)nc(N3CCN(C(=O)c4ccco4)CC3)c2cc1OC
inactive: inhibition [2] -7% | inhibition [3] 7% | outcome [5] | outcome [6] | outcome [7] | outcome [8]
active: growth inhibition [1] 87% | growth inhibition [4] 89%

CC(=O)Oc1cc(OCc2ccccc2)c(OC(C)=O)c(OCc2ccccc2)c1
active: growth inhibition [1] 78% | growth inhibition [4] 94%
inactive: inhibition [2] 11% | inhibition [3] 1% | outcome [5] | outcome [6] | outcome [7] | outcome [8]

CCCCOC(=O)c1ccc(NC(=O)Nc2ccc(Cn3ncc(N4CCCNCC4)c(Cl)c3=O)cc2)cc1
inactive: inhibition [2] 2% | inhibition [3] 2% | outcome [5] | outcome [6] | outcome [7] | outcome [8]
active: growth inhibition [1] 74% | growth inhibition [4] 92%

O=C(Nc1cccc(-c2nn3ccccc3c2-c2ccnc(Nc3cccc(N4CCCC4=O)c3)n2)c1)c1cc(F)ccc1F
inactive: inhibition [3] 3% | outcome [5] | outcome [6] | outcome [7] | outcome [8]
active: growth inhibition [1] 51% | inhibition [2] 59% | growth inhibition [4] 99%
